Assay [1] in a line: inhibitors of TNFa-induced NFkB p65 translocation, primary screen, imaging, HUVEC, MLSMR starter and 10KST1 sets (AID 438;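 active = inhibition above 20% together with a positive visual image hit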;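 also: compound added about 3h40 before a 20 min TNFalpha stimulation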;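 as to inhibition: signal is the nuclear over cytoplasmic p65 intensity ratio per well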). Conditions: HUVEC TNFa-induced p65 nuclear translocation; cell count: measured here: nuclei count (cytotoxicity indicator), at 2.08 µM; inhibition: at 2 µM, stronger effect = higher value, 0% TNFa-plus-vehicle, 100% no-TNFa wells.
Assay [2] can be described thus: inhibitors of mutant huntingtin aggregation, primary screen, imaging, exon1htt(103Q)mCFP cells, high-content imaging (AID 483;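 active = visual image review flags a hit and inhibition of aggregation exceeds 20%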;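 also: compound exposure lasted 3 days before fixation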;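 as to nuclei count: percent of the per-plate median nuclei count of sample wells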). To be noted: exon1htt(103Q)mCFP cell line, aggregate imaging, at 2 µM; inhibition of aggregation: stronger effect = higher value; nuclei count: measured here: cell count, toxicity.
Assay [3] in a line: inhibitors of E-selectin induction by TNFa, primary screen, imaging, HUVEC, immunofluorescence, MLSMR starter and 10KST1 sets (AID 487;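 active = visually confirmed hit in the image check and inhibition above 20%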;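 as to inhibition: signal is fraction of cell area covered by stained E-selectin grains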;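 as to nuclei count: 100% = median nuclei count of all wells on the same plate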). Conditions: HUVEC TNFalpha-induced E-selectin immunofluorescence imaging, at 2 µM; inhibition: stronger effect = higher value; nuclei count: measured here: cell number, toxicity.
Assay [4] deals with Voltage-gated potassium channel subunit beta-2 (Rattus norvegicus) (UniProt P62483). The experiment in a line: KvBeta enzyme negative modulators, primary screen, biochemical, NADPH fluorescence (AID 622;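 active = fluorescence slope higher than the sample average by over 3 SD, cut at about -0.22 in these data, passing the limit was not always enough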;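 also: slope of raw intensity against log time taken from 70 to 1610 s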). To be noted: recombinant KvBeta, 4-cyanobenzaldehyde reduction, at 10 µM, stronger effect = higher value.
For assay [5] the target is unchanged. Put plainly: KvBeta positive modulators, primary screen, biochemical, NADPH fluorescence (AID 623;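 active = NADPH fluorescence slope more negative than the mean of all samples by about 3 SD, 99.7% confidence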;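 also: fluorescence intensity change per second fitted from 20 to 320 s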). To be noted: Recombinant KvBeta, NADPH fluorescence decrease slope, 10 min; at 10 µM; stronger effect = lower value.
The target in assay [6] is Alpha-2C adrenergic receptor (Homo sapiens) (UniProt P18825). The experiment in a line: modulators of alpha2C/GIRK thallium flux, primary screen, cell-based, HEK293 alpha2C/GIRK1/2 (AID 624;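 active = fluorescence slope after compound addition differing from the mean of all screened samples at 99.7% confidence, in either direction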;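 also: slope of fluorescence ratio to pre-addition baseline per second over 15 to 24 s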). To be noted: thallium flux BTC fluorescence, at 10 µM, actives lie on both sides.
A short description of assay [7]: inhibitors of Sendai virus-induced IRF3 signaling, primary screen, TLR/RLR signaling modifier project, cell-based, Sendai virus stimulus, luciferase, 10K MLSCN set (AID 602276;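 active = inhibition at or above 50% at 10 µM; inactive = inhibition below 50%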;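 also: firefly luciferase from ISG56 promoter only with Renilla not read in this screen; 0% = Sendai virus plus DMSO and 100% = medium plus DMSO without virus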). Conditions: HEK293 RL24 IRF3 luciferase reporter, at 10 µM, stronger effect = higher value. For orientation: A reporter such as luciferase makes a cellular process visible.
Assay [8] can be described thus: inhibitors of poly I:C-induced TLR3 signaling, primary screen, cell-based, poly I:C stimulus, luciferase, 10K MLSCN set (AID 602277). To be noted: HEK293-TLR3 RL24 IRF3 luciferase reporter, at 10 µM, stronger effect = higher value.

This note sets out measurements from PubChem BioAssay.

The source made the active and inactive calls.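 The calls were made as follows, unless noted: active = inhibition of the reporter signal at or above 50%; inactive = inhibition below 50%.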

Chain of Voltage-gated potassium channel subunit beta-2 (Rattus norvegicus) (P62483 whole entry, looked up): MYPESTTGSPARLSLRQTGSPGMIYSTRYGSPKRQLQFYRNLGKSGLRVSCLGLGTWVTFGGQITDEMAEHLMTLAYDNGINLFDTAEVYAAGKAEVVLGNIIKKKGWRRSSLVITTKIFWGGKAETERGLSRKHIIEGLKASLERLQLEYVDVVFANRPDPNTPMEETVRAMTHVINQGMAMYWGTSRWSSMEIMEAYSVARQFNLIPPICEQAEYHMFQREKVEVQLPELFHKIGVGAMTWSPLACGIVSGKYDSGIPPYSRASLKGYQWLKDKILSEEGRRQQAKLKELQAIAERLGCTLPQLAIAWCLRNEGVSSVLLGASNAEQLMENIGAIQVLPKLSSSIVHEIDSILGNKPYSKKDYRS
Chain of Alpha-2C adrenergic receptor (Homo sapiens) (P18825 whole entry, looked up): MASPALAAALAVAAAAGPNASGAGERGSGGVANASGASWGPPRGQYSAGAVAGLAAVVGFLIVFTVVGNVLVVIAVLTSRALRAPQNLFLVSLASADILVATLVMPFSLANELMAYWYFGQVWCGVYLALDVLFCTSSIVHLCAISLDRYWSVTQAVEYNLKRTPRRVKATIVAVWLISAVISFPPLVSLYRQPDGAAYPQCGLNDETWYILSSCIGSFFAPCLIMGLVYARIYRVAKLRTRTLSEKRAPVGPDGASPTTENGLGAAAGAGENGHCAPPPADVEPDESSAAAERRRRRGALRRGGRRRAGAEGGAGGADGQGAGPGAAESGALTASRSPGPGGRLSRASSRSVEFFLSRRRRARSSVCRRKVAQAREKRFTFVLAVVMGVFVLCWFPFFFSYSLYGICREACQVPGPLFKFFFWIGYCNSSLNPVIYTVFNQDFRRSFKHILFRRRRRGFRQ

On to `CCOc1ccc(OCC)c(NC(=O)C2CCN(c3ncccn3)CC2)c1`, for which the cell count in assay [1] turned out to be 588. The inhibition in assay [1] was -14.2% (inactive); in assay [3], -43.7% (inactive); in assay [7], 8.17% (inactive); in assay [8], 11.1% (inactive). For the same compound, in assay [2], the inhibition of aggregation is 10.9% (inactive). Besides, the nuclei count in assay [2] came to 103%; in assay [3], 113%. Further, the fluorescence slope in assay [4] is -0.421 (inactive). Also, the NADPH fluorescence slope in assay [5] was -5.1e-05 (inactive). The slope in assay [6] is 0.0054 (inactive).

Take `CCOc1ccccc1CNC(=O)CCN1C(=O)COc2ccccc21`: in assay [1], the cell count stood at 630. Further, the inhibition in assay [1] is -1.8% (inactive); in assay [3], -71.5% (inactive); in assay [7], 12.2% (inactive); in assay [8], 2.75% (inactive). In addition, the inhibition of aggregation in assay [2] was -12.2% (inactive). Besides, the nuclei count in assay [2] was 47.7%; in assay [3] it was 94.5%. For the same compound, the fluorescence slope in assay [4] was -0.379 (inactive). Besides, the NADPH fluorescence slope in assay [5] was -2.3e-05 (inactive). Moreover, the slope in assay [6] is 0.00611 (inactive).

`O=C(CN1CCOCC1)N1CCCc2c1c(=O)oc1ccc(OCc3ccccc3)cc21`: the cell count in assay [1] was found to be 427. In addition, the inhibition was 7.3% (inactive) in assay [1], -40.7% (inactive) in assay [3], -0.877% (inactive) in assay [7] and 9.59% (inactive) in assay [8]. Moreover, in assay [2], the inhibition of aggregation is 5.6% (inactive). In addition, the nuclei count in assay [2] and in assay [3] was 109% in each case. In assay [4], the fluorescence slope is -0.589 (inactive). The NADPH fluorescence slope in assay [5] is -4.6e-05 (inactive). Besides, the slope in assay [6] was 0.00267 (inactive).

Regarding `CCN(CCNC(=O)CS(=O)(=O)Cc1nc(-c2cccc(OC)c2)oc1C)c1ccccc1`, in assay [1], the cell count stood at 644. Moreover, the inhibition in assay [1] was -27.6% (inactive); in assay [3], -37.8% (inactive); in assay [7] it was 13.7% (inactive); in assay [8], 20.1% (inactive). In addition, the inhibition of aggregation in assay [2] was -16.4% (inactive). For the same compound, the nuclei count in assay [2] was 121%; in assay [3], 107%. The fluorescence slope in assay [4] was -0.53 (inactive). Also, the NADPH fluorescence slope in assay [5] is -4e-05 (inactive). Further, in assay [6], the slope was 0.00529 (inactive).

On to `CCOC(=O)c1ccccc1NC(=O)CSc1nnc(COc2ccccc2C)n1C`, for which the cell count in assay [1] came out at 667. The inhibition is 14.9% (inactive) in assay [1], 45.4% (inactive) in assay [3], 16.9% (inactive) in assay [7] and 22.9% (inactive) in assay [8]. Also, the inhibition of aggregation in assay [2] was 11.9% (inactive). Further, the nuclei count in assay [2] stood at 97.3%; in assay [3], 100%. For the same compound, the fluorescence slope in assay [4] is -0.346 (inactive). The NADPH fluorescence slope in assay [5] is -4.2e-05 (inactive). Besides, in assay [6], the slope was 0.00577 (inactive).

For the compound `CN1CCN(C(=O)NC2CCCN2S(=O)(=O)c2ccc(Cl)cc2)CC1` (stereo not drawn), in assay [1], the cell count turned out to be 528. Besides, the inhibition was -20.6% (inactive) in assay [1], 31.3% (inactive) in assay [3], 0.971% (inactive) in assay [7] and 21.8% (inactive) in assay [8]. Also, the inhibition of aggregation in assay [2] is 11.5% (inactive). Moreover, the nuclei count in assay [2] is 106%; in assay [3], 105%. Further, the fluorescence slope in assay [4] was -0.493 (inactive). In addition, the NADPH fluorescence slope in assay [5] was -5.8e-05 (inactive). The slope in assay [6] is 0.00636 (inactive).

For `Cc1c(-n2c(CN3C(=O)c4ccccc4C3=O)nc3ccccc3c2=O)c(=O)n(-c2ccccc2)n1C`, the cell count in assay [1] is 407. Besides, the inhibition in assay [1] is -8.4% (inactive); in assay [3] it was 77.1% (inactive); in assay [7], 5.03% (inactive); in assay [8], 24.9% (inactive). Besides, the inhibition of aggregation in assay [2] was -10.1% (inactive). Also, the nuclei count in assay [2] was found to be 115%; in assay [3], 95.8%. The fluorescence slope in assay [4] was -0.619 (inactive). For the same compound, the NADPH fluorescence slope in assay [5] was 1.1e-05 (inactive). In assay [6], the slope is 0.00583 (inactive).

On to `C=CCSc1n[nH]c(-c2ccc(OC)cc2)n1`, for which, in assay [1], the cell count came to 244. Also, the inhibition in assay [1] was 17.3% (inactive); in assay [3], -73.2% (inactive); in assay [7], -90.7% (inactive); in assay [8] it was -168% (inactive). Also, in assay [2], the inhibition of aggregation was -8.3% (inactive). The nuclei count in assay [2] came out at 89.5%; in assay [3], 103%. Also, the fluorescence slope in assay [4] is -0.417 (inactive). Also, the NADPH fluorescence slope in assay [5] is -9.3e-05 (inactive). Moreover, in assay [6], the slope was 0.00611 (inactive).

As to `Cc1ccc(NC(=O)CSc2nnc(-c3ccncc3)n2C)cc1C`, the cell count in assay [1] stood at 822. Besides, the inhibition in assay [1] was -13.9% (inactive); in assay [3] it was -44.4% (inactive); in assay [7] it was -15.3% (inactive); in assay [8], -22.4% (inactive). Further, the inhibition of aggregation in assay [2] was 18.5% (inactive). Moreover, the nuclei count in assay [2] was 85%; in assay [3], 130%. The fluorescence slope in assay [4] is -0.591 (inactive). The NADPH fluorescence slope in assay [5] was 4.1e-06 (inactive). Besides, the slope in assay [6] is 0.00642 (inactive).

In the case of `CCOC(=O)c1ccc(NS(=O)(=O)c2ccc3c(c2)oc(=O)n3C)cc1`, the cell count in assay [1] came out at 467. Moreover, the inhibition in assay [1] is 1.3% (inactive); in assay [3], 10.3% (inactive); in assay [7], -7.08% (inactive); in assay [8], 14% (inactive). Further, the inhibition of aggregation in assay [2] is 25.3% (inactive). For the same compound, the nuclei count is 72.9% in assay [2] and 107% in assay [3]. The fluorescence slope in assay [4] was -0.602 (inactive). Besides, the NADPH fluorescence slope in assay [5] was -1.1e-05 (inactive). In addition, the slope in assay [6] is 0.00688 (inactive).

On to `COc1ccc(CCNc2nc(N3CCOCC3)nc(N3CCOCC3)n2)cc1OC`, for which, in assay [1], the cell count turned out to be 229. For the same compound, the inhibition in assay [1] is 10.4% (inactive); in assay [3], 15.6% (inactive); in assay [7] it was 15.3% (inactive); in assay [8], 10.3% (inactive). The inhibition of aggregation in assay [2] was 14.9% (inactive). Also, the nuclei count in assay [2] turned out to be 66.5%; in assay [3] it was 91.3%. The fluorescence slope in assay [4] is -0.515 (inactive). For the same compound, the NADPH fluorescence slope in assay [5] was -3.3e-05 (inactive). The slope in assay [6] was 0.00378 (inactive).

Turning to `COCCN(CCOC)S(=O)(=O)c1ccc(C(=O)Nc2nnc(C3CC3)o2)cc1`, the cell count in assay [1] was found to be 390. Also, the inhibition in assay [1] was -0.2% (inactive); in assay [3] it was 44.1% (inactive); in assay [7], 16.9% (inactive); in assay [8], 24.5% (inactive). The inhibition of aggregation in assay [2] is 0% (inactive). The nuclei count was determined as 102% in assay [2] and 100% in assay [3]. Besides, in assay [4], the fluorescence slope was -0.484 (inactive). Further, the NADPH fluorescence slope in assay [5] was -3.8e-05 (inactive). For the same compound, the slope in assay [6] is 0.00677 (inactive).

Turning to `Cn1c(SCc2nnc3n2CCCCC3)nc2ccccc21`, the cell count in assay [1] came to 252. Besides, the inhibition in assay [1] was -15.3% (inactive); in assay [3] it was -94.2% (inactive); in assay [7], 14% (inactive); in assay [8], 20% (inactive). Further, in assay [2], the inhibition of aggregation is -3.3% (inactive). The results for the nuclei count in assay [2] and in assay [3] were 94.7% and 127%, respectively. Also, the fluorescence slope in assay [4] was -0.433 (inactive). The NADPH fluorescence slope in assay [5] was -2.7e-05 (inactive). Also, the slope in assay [6] is 0.00588 (inactive).

Broadly, the inhibition is the drop in the measured response relative to a control, in per cent.
